Among all 420,000 compounds or so, about 64,000 (15%) were called active. Another 27% or so got no clear call; they are omitted. Not all results are given here. A number with no mark means an inactive call. The call rests on the fitted dose curve; in most records, active means well fitted inhibition curve with a large enough effect; inconclusive means small, poorly fitted or top-dose-only effect; inactive means flat fitted curve, though single readings scatter.
On the % scale 0 is the no-effect control and ±100 the full control effect; potency means the concentration at half of the fitted maximal effect.

A short description of this test: qHTS for Inhibitors of human tyrosyl-DNA phosphodiesterase 1 (TDP1): qHTS in cells in absence of CPT. Further: nearly all actives have a fitted effect of over 55% in size. As to conditions: DT40 Tdp1-/- hTDP1 cells, no CPT, ATP luminescence, 48 h; activity change, negative = growth inhibition: at 46.2 µM (top of the series). In short, it runs like this: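 Stably hTDP1-transfected Tdp1-null chicken DT40 cells were treated with library compounds minus camptothecin and grown for at least 48 hr at 37 °C, after which cellular ATP was quantified by luminescence.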
With `CN1C(C)(C)CC(NC(=O)CCC(=O)NC2CC(C)(C)N(C)C(C)(C)C2)CC1(C)C`, the “activity change, negative = growth inhibition” value was -1.8%.
The same measure, in the same setting: in the case of `COc1ccc(NC(=O)CCC(=O)Nc2nnc(C3CCCCC3)s2)cc1` it was -8.09%; in that of `CCOC(=O)C1(Cc2ccccc2C)CCCN(C(=O)CN2C(=O)CSC2=O)C1` (stereo unspecified), -8.61%; in that of `CCc1nn(CC(=O)NCC(C)c2ccccc2)c(=O)c2cc3occc3n12` (stereo unspecified), -24.4%.
As for `CC1=C(N2CCN(c3ncccn3)CC2)CCC1=O`, the “activity change, negative = growth inhibition” value was 9.41%.
`C/C(=N\NC(=O)c1ccc2ccccc2c1)c1cccnc1`: the “activity change, negative = growth inhibition” value is 5.16%.
On the same count and under the same terms, in the case of `O=C(Nc1ccc2c(c1)OCCO2)C1c2ccccc2OCC(=O)N1Cc1ccccn1` (stereo unspecified) it was -7.48%; in that of `CC(C)C(c1nnnn1C1CCCCC1)N1CCN(C(=O)c2ccco2)CC1` (stereo unspecified), 0.558%.
On to `O=C1NCC(c2ccccc2)(c2ccccc2)C(=O)N1`, for which the “activity change, negative = growth inhibition” value was -4.04%.
Consider `CCC(=O)c1ccc(OCC(=O)Nc2ccc(N3CCCCC3)cc2)cc1`, for which the Potency was 20.6 µM (active).
For the compound `COc1cc(NC(=O)c2ccc(CNc3c(N4CCCC4)c(=O)c3=O)cc2)cc(OC)c1OC`, the “activity change, negative = growth inhibition” value is -25.3%.
Turning to `CC(C)CNc1ncnc2c1nnn2C`, the “activity change, negative = growth inhibition” value is -1.79%.
Turning to `CC(=O)N1CCCc2cc(S(=O)(=O)Nc3ccc(Cl)cc3F)ccc21`, the Potency is 23.1 µM (active).
For `CC(OC(=O)CCc1nc(=O)c2ccccc2n1C)C(=O)NCc1ccc2c(c1)OCO2` (stereo unspecified), the “activity change, negative = growth inhibition” value was -8.86%.
As to `CC1(C)CC(=O)CC2(C1)NCC(c1ccccc1Cl)c1c2[nH]c2ccccc12` (stereo unspecified), the Potency was 16.4 µM (active).
Regarding `Cc1ccc2c(c1)C(O)(CC(=O)c1cccc(-n3cccc3)c1)C(=O)N2` (stereo unspecified), the “activity change, negative = growth inhibition” value is 10.3%.
On to `Cc1cc(C(=O)N2CCCC2(C)C(=O)O)c(C)o1` (stereo unspecified), for which the Potency entry was “inactive”.
As for `COc1cccc(C(=O)Nc2ccc(N3CCN(C(=O)c4ccco4)CC3)cc2)c1`, the Potency is 11.6 µM (active).
As for `CC1(C)CC(=O)C=C(Nc2ccccc2)C1`, the “activity change, negative = growth inhibition” value is 0.545%.
For the compound `CC1C(=O)Nc2ccc(S(=O)(=O)N3CCN(c4ccccc4F)CC3)cc2NC1=O` (stereo unspecified), the Potency is 20.6 µM (active).
Still for that read-out and setting: as for `CCC(C)N(c1ccc(/C=C/c2ccnc3ccccc23)cc1)C(C)CC` (stereo unspecified), the figure is 4.47 µM (active).
Take `CCN(CC)c1nc(C#N)nc(OC)n1`: the “activity change, negative = growth inhibition” value is -20.1%.
With `COc1cccc(NC(=O)CN(C)C(=O)CSC(=S)N2CCCC2)c1`, the “activity change, negative = growth inhibition” value is -5.25%.
Turning to `O=C(Nc1ccc(Cl)cc1)c1cnn2c1NC(=C1CC1)C=C2C(F)F`, the “activity change, negative = growth inhibition” value was 0.994%.
The same measure, in the same setting: as for `COc1ccc(CN(C)CCn2cc(C(=O)N3CCSCC3)nn2)cc1C`, the figure is -6.65%; as for `COC(=O)CC(CC(=O)OC)n1cccc1`, -0.736%; as for `OC(C#CCN1CCOCC1)(c1ccccc1)C1CCCCC1` (stereo unspecified), -19%.
Still for that read-out and setting: in the case of `O=C(NC(=O)c1ccccc1)NC(=O)c1ccccc1` it was -20.8%.
Same read-out and setting: in the case of `NS(=O)(=O)c1ccc(NC(=O)COC(=O)c2cc3ccccc3oc2=O)cc1` it was 3.57%; in that of `Cc1nc(SCC(=O)N2CCN(c3ccccc3)CC2)[nH]c(=O)c1C`, -8.2%.
Consider `CCOc1cc(N2CCOCC2)c(OCC)cc1NC(=O)COc1cccc2cccnc12`, for which the Potency is 10.3 µM (active).
With `COc1ccc(C(C[N+](=O)[O-])n2nc(C)cc2C)cc1` (stereo unspecified), the Potency was 6.51 µM (active).
In the case of `COc1ccc(CCNC(=O)COC(=O)c2cc(=O)c3ccccc3o2)cc1`, the “activity change, negative = growth inhibition” value is 12%.
As for `O=C(/C=C/c1cccc(F)c1)NC1CC1`, the “activity change, negative = growth inhibition” value is -24.6%.
On the same count and under the same terms, as for `CCCNC(=O)NCc1ccc(N2CCCC2=O)cc1`, the figure is -1.13%.
Turning to `CCC(C(=O)Nc1ccc2c(c1)OCCO2)c1ccccc1` (stereo unspecified), the “activity change, negative = growth inhibition” value was -21%.

For the origin of these results see PubChem BioAssay AID686978 (National Center for Advancing Translational Sciences (NCATS), 2013).
